# Test results taken from the supplement of paper PMC10849652.
# The full data set covers some 7,900 targets. This sample favours those with a hit. About 0.6% of all pairs of compound and target were hits. A number with no mark means an inactive call.
# Columns and labels:
# Assay in all cases: log2 fold change, soluble protein after heating vs DMSO (PISA); higher = thermal stabilisation; K562 cells, 10 uM, 30 min; active = over 0.2 and 3.5 SD of the protein, either way, in both replicates (recomputed)
# [1] = compound: COC1=CC=C(C=C1)CN2C=CC3=C2C=C(C=C3)C(=O)NO
# How it was run: (§1)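 K562 cells (2×10^6 cells/mL) were treated with 10 μM compound for 30 min, and aliquots were heated for 3 min over 48°C-58°C. Pooled aliquots were extracted in PBS with 0.5% NP-40 at 4°C, and the supernatant after 21,000xg for 90 min was measured by TMTpro 16plex LC-MS/MS with channel sums equalised. Reported thermal stability, relative to control samples and from duplicates, is a log2 fold change.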
# filanesib = compound: CON(C)C(=O)N1N=C(c2cc(F)ccc2F)S[C@@]1(CCCN)c1ccccc1 [filanesib]
# How it was run: as §1
# zotarolimus = compound: CO[C@H]1C[C@@H]2CC[C@@H](C)[C@@](O)(O2)C(=O)C(=O)N2CCCC[C@H]2C(=O)O[C@H]([C@H](C)C[C@@H]2CC[C@H](n3cnnn3)[C@H](OC)C2)CC(=O)[C@H](C)/C=C(\C)[C@@H](O)[C@@H](OC)C(=O)[C@H](C)C[C@H](C)/C=C/C=C/C=C/1C [zotarolimus]
# How it was run: as §1
# idasanutlin = compound: COc1cc(C(=O)O)ccc1NC(=O)[C@@H]1N[C@@H](CC(C)(C)C)[C@](C#N)(c2ccc(Cl)cc2F)[C@H]1c1cccc(Cl)c1F [idasanutlin]
# How it was run: as §1
# alisertib = compound: COc1cc(Nc2ncc3c(n2)-c2ccc(Cl)cc2C(c2c(F)cccc2OC)=NC3)ccc1C(=O)O [alisertib]
# How it was run: as §1
# [2] = compound: COc1cc2nc(-c3cc(F)ccc3O)nc(N[C@@H]3CNC[C@H]3C(C)(C)O)c2cc1OC
# How it was run: as §1
# gefitinib = compound: COc1cc2ncnc(Nc3ccc(F)c(Cl)c3)c2cc1OCCCN1CCOCC1 [gefitinib]
# How it was run: as §1
# [3] = compound: COc1cccc2cc(-c3nc([C@H]4CC[C@H](C(=O)O)CC4)n4ncnc(N)c34)[nH]c12
# How it was run: as §1
# lapatinib = compound: CS(=O)(=O)CCNCc1ccc(-c2ccc3ncnc(Nc4ccc(OCc5cccc(F)c5)c(Cl)c4)c3c2)o1 [lapatinib]
# How it was run: as §1
# pictilisib = compound: CS(=O)(=O)N1CCN(Cc2cc3nc(-c4cccc5[nH]ncc45)nc(N4CCOCC4)c3s2)CC1 [pictilisib]
# How it was run: as §1
# UniProt Q96LU5, sequence (Q96LU5 whole entry, looked up): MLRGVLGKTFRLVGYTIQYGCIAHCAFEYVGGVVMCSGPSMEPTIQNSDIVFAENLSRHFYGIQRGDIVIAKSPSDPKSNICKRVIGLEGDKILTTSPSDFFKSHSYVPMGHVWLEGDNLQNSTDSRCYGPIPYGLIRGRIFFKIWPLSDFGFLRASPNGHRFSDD
# UniProt O60333, sequence (O60333 whole entry, looked up): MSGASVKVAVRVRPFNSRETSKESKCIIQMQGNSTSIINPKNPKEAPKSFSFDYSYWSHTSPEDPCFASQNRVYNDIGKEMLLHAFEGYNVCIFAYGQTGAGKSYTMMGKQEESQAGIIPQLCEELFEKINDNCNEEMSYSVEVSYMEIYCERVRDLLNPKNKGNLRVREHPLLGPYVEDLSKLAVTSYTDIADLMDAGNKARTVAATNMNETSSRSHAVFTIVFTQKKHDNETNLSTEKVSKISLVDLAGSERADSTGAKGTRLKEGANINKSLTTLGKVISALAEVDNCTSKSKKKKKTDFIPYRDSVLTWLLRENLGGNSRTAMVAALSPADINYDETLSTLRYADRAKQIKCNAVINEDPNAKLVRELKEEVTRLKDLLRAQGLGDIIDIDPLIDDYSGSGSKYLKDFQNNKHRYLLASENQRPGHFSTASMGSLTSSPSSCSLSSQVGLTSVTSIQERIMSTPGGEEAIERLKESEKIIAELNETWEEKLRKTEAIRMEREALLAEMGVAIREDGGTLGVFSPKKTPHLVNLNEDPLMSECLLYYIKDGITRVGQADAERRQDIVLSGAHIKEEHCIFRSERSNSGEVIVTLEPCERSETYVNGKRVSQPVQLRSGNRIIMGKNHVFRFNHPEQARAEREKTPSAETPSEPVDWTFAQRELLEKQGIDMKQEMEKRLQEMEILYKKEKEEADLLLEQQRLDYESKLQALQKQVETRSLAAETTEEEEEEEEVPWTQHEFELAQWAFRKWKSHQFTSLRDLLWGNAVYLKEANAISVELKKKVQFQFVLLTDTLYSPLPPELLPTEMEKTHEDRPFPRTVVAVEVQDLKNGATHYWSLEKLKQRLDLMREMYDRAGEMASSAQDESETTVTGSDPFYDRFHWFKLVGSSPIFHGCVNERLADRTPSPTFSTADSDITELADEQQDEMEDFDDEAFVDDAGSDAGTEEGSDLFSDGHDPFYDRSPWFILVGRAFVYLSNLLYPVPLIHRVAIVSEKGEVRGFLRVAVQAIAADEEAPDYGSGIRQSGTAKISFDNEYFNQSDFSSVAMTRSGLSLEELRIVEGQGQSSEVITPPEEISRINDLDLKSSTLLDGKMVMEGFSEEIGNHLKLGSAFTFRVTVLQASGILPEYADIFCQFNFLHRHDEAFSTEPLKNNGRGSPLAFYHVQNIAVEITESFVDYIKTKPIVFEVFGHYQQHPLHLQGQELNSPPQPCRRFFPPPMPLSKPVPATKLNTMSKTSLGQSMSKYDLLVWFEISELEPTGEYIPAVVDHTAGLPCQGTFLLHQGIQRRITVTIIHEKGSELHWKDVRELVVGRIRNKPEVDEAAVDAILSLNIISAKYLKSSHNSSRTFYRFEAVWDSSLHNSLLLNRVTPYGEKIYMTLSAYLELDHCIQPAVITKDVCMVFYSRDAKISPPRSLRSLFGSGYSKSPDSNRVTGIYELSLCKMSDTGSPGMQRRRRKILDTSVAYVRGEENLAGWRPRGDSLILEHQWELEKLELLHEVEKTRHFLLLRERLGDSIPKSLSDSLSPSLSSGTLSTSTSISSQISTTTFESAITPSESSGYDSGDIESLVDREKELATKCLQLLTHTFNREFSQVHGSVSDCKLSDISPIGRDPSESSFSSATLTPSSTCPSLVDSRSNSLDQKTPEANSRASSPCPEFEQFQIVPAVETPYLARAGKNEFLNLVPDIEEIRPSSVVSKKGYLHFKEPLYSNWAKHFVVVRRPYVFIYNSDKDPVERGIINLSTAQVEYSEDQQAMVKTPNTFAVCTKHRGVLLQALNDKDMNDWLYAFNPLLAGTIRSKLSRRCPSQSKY
# UniProt Q96P70, sequence (Q96P70 whole entry, looked up): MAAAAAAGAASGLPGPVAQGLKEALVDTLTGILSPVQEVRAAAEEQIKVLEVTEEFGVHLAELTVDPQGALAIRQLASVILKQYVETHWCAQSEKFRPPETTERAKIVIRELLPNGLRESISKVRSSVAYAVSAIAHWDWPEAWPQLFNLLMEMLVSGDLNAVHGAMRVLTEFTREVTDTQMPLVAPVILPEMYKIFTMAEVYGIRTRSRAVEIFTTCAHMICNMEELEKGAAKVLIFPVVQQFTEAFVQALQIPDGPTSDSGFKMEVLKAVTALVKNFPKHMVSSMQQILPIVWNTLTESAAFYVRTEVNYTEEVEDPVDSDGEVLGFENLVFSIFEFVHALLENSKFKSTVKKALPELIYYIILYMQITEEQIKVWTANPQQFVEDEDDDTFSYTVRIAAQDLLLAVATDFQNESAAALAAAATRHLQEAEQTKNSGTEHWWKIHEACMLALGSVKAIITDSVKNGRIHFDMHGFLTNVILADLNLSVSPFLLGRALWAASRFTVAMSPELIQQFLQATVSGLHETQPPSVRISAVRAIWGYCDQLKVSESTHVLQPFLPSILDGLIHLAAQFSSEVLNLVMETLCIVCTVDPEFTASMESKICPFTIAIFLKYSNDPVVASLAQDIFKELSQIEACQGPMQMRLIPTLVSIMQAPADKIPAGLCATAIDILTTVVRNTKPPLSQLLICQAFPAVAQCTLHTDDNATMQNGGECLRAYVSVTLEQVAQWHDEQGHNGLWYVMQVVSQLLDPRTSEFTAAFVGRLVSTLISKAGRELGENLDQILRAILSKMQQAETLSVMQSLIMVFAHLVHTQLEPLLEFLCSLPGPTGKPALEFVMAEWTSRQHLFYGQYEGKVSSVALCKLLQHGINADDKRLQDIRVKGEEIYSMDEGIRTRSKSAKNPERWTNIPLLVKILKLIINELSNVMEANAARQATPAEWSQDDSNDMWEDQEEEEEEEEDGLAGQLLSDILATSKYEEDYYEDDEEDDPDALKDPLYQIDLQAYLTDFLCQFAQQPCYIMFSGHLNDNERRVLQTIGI
# UniProt Q6P1A2, sequence (Q6P1A2 whole entry, looked up): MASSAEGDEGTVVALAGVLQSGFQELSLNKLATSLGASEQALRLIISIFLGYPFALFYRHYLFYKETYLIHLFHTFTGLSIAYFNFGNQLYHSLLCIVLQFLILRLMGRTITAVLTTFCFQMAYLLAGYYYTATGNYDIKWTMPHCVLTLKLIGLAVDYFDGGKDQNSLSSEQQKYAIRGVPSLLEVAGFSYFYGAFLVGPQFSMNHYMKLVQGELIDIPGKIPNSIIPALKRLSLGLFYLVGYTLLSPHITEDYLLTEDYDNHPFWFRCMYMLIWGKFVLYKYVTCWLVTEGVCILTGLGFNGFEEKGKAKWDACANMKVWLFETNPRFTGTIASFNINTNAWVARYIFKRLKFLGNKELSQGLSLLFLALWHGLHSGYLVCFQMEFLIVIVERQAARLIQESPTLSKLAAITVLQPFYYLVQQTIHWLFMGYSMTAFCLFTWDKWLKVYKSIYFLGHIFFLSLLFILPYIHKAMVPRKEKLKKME
# UniProt Q07666, sequence (Q07666 whole entry, looked up): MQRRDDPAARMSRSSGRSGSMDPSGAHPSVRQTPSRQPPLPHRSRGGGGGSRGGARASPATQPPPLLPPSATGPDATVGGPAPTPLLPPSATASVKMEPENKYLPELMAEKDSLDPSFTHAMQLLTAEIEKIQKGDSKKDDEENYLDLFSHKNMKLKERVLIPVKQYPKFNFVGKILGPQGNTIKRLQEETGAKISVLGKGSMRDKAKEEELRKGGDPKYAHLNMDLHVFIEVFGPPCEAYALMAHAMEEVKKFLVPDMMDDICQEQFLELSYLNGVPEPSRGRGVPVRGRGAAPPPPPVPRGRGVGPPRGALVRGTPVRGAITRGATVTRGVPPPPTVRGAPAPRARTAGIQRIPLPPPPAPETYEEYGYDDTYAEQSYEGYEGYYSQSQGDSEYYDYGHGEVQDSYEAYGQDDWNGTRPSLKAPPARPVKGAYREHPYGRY
# UniProt Q6UWB1, sequence (Q6UWB1 whole entry, looked up): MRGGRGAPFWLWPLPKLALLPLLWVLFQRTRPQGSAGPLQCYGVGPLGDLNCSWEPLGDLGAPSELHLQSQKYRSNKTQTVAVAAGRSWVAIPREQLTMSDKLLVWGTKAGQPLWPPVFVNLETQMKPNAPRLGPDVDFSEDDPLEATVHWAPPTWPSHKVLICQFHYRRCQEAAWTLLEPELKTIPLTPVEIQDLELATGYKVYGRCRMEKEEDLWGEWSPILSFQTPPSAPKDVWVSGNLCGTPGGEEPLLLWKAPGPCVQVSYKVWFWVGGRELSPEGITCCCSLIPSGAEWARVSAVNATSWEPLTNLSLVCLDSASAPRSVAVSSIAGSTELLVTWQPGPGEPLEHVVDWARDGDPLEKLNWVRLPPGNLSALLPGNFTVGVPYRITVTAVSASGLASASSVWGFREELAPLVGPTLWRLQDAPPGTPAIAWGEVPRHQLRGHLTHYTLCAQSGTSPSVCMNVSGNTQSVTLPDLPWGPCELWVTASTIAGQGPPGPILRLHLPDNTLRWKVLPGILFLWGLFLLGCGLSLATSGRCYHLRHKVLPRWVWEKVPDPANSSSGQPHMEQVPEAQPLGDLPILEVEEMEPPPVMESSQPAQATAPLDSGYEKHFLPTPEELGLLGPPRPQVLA
# UniProt Q8IYU8, sequence (Q8IYU8 whole entry, looked up): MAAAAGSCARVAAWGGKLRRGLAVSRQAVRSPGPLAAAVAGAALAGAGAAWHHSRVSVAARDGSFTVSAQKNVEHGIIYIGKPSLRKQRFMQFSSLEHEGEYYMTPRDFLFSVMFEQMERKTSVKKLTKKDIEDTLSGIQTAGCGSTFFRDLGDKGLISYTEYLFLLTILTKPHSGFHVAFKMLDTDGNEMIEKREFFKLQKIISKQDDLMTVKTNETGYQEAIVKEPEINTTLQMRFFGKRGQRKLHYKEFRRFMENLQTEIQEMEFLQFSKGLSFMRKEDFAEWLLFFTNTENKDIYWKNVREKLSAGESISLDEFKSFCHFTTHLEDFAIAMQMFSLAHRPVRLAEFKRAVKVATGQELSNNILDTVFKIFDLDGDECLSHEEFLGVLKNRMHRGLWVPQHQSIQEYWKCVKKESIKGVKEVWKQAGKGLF
Target,log2 fold change [1],log2 fold change (filanesib),log2 fold change (zotarolimus),log2 fold change (idasanutlin),log2 fold change (alisertib),log2 fold change [2],log2 fold change (gefitinib),log2 fold change [3],log2 fold change (lapatinib),log2 fold change (pictilisib)
KDM3B (UniProt Q7LBC6),0.01,0.001,0.033,-0.026,0.021,0.065,0.008,-0.029,-0.014,0.012
LPGAT1 (UniProt Q92604),0.124,-0.021,0.001,-0.098,0.032,-0.082,-0.059,0.12,0.15,–
LPCAT3 (UniProt Q6P1A2),-0.067,-0.352 (active),-0.065,-0.086,-0.055,-0.117,-0.024,-0.017,0.172,-0.011
IL27RA (UniProt Q6UWB1),-0.02,0.065,-0.11,0.113,-0.29,0.047,-0.169,0.207,0.043,–
MARCKS (UniProt P29966),0.108,0.004,0.001,0.062,0.006,-0.016,-0.003,0.069,0.019,-0.225
KSR1 (UniProt Q8IVT5),0.015,0.033,0.016,0.034,0.123,-0.329,-0.028,0.126,0.087,0.176
LTN1 isoform 3 (UniProt O94822),0,-0.009,0.039,-0.136,0.01,0.04,-0.04,-0.108,-0.029,-0.157
KCTD10 (UniProt Q9H3F6),0.086,0.177,-0.095,-0.049,-0.06,0.079,-0.03,-0.105,0.001,-0.039
MEPCE (UniProt Q7L2J0),-0.706 (active),0.042,0.042,0.036,-0.093,-0.167,0.078,0.013,0.102,-0.013
KTN1 (UniProt Q86UP2),0.023,0.146,0.034,0.004,0.032,-0.001,-0.08,-0.116,-0.038,-0.086
LPIN1 isoform 7 (UniProt Q14693),-0.079,0.047,-0.048,-0.03,0.046,0.017,-0.018,-0.041,-0.101,-0.035
KHDRBS1 (UniProt Q07666),0.06,0.041,-0.012,0.002,0.014,0.129,0.026,0.008,-0.072,-0.072
MICU2 (UniProt Q8IYU8),0.067,-0.089,-0.142,0.022,-0.067,-0.21,0.038,-0.031,-0.031,0.005
MIER1 isoform 12 (UniProt Q8N108),-0.041,-0.067,-0.015,-0.04,-0.023,-0.039,-0.001,0.014,0.011,-0.066
LYN (UniProt P07948),-0.074,0.021,0.07,-0.01,0.002,0.259,-0.036,0.081,0.011,0.112
MCUR1 (UniProt Q96AQ8),-0.042,0.019,-0.002,-0.13,0.009,0.181,0.009,0.052,-0.009,0.087
IMMP1L (UniProt Q96LU5),-0.041,-0.067,-0.034,-0.067,-0.252 (active),0.005,-0.022,0.016,-0.062,–
KDELR2 (UniProt P33947),-0.155,-0.105,0.035,-0.162,-0.014,-0.136,-0.064,0.048,-0.127,-0.013
KIF1B isoform 4 (UniProt O60333),0.008,-0.128,0.024,-0.006,-0.044,-0.014,-0.004,-0.04,0.013,0.037
ILKAP (UniProt Q9H0C8),0,-0.016,0.03,-0.06,-0.13,0.113,0.032,-0.056,-0.029,-0.035
MARK3 (UniProt P27448),0.008,0.054,0.062,0.091,0.05,-0.219,-0.002,-0.063,0.022,-0.033
LDAH isoform 2 (UniProt Q9H6V9),0.06,-0.137,0.057,-0.185,-0.041,-0.517 (active),0.004,0.032,-0.005,0.075
MAPK14 isoform 2 (UniProt Q16539),0,0.016,-0.033,-0.018,-0.058,-0.005,0.811,0.319,-0.034,-0.114
LUC7L2 (UniProt Q9Y383),0.05,0.121,0.113,0.093,-0.032,-0.048,-0.052,0.008,0.04,0.095
IPO9 (UniProt Q96P70),0.014,-0.005,0.052,-0.089,-0.016,-0.054,0.088,0.065,0.011,0.031
IMMT isoform 4 (UniProt Q16891),-0.008,-0.122,-0.007,-0.082,-0.049,-0.146,-0.005,0.013,-0.047,0.005
MFGE8 (UniProt Q08431),-0.129,0.129,-0.03,0.05,-0.147,0.019,0.069,-0.124,0.079,0.122
MED8 isoform 2 (UniProt Q96G25),-0.11,0.033,-0.004,0.095,-0.088,-0.154,-0.034,-0.041,0.058,–
MAGOHB (UniProt Q96A72),-0.012,0.018,0.054,-0.027,0.011,0.144,0,0.024,-0.018,0.005
ITM2B (UniProt Q9Y287),-0.109,0.092,-0.042,-0.03,0.083,-0.037,-0.047,0.138,-0.116,–
